Measured values published in PubChem BioAssay AID449764 (Southern Research Specialized Biocontainment Screening …, 2010).
Screen size: about 2,300 compounds; about 1,700 (74%) were called active. No rule for the calls is given here. So high a share suggests a set chosen from earlier hits. This is one part of the list. Entries that show only a call come without a potency. Potency and affinity values are given separately.

Test: Confirmatory growth inhibition assay, Mycobacterium tuberculosis H37Rv, absence of glycerol (AID 449764);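 also: growth read after 7 days of incubation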
Settings: no glycerol; series mostly up to 100 µM

| Compound | outcome |
| --- | --- |
| CC12CN3CCN(CC(C3)/C1=N\NC(=O)Nc1cccc(Cl)c1)C2 | inactive |
| Cc1ccccc1-c1nc(CN2CCC(C(=O)NCCC3=CCCCC3)CC2)c(C)o1 | inactive |
| Cc1ccc2nc(SCC(=O)Nc3ccc4c(c3)CCC4)[nH]c2c1 | inactive |
| CCCc1cc2c(cc1NC(=O)c1ccccc1Cl)OCO2 | inactive |
| Cc1sc2nc3c4ccccc4c(NCc4ccco4)nn3c(=O)c2c1C | inactive |
| Cc1ccc(C2CN(C)C3(C(=O)Nc4ccccc43)C23COc2ccccc2C3=O)cc1 (stereo not given) | inactive |
| CCOc1ccc(N=c2scc(-c3ccccc3)n2CCO)cc1 | inactive |
| CC1(C)OC(=O)C(=NNc2ccc(Cl)cc2)C(=O)O1 | inactive |
| Cc1cccc(CSc2nc3c(c(-c4cccs4)c2C#N)CN(C)CC3)c1 | inactive |
| CC1(C)CC(=O)c2c(O)cc(OCc3ccc(Br)cc3)cc2O1 | inactive |
| COC(=O)C(Cc1ccc(OC(=O)c2ccc(C(F)(F)F)cc2)cc1)N1Cc2ccccc2C1=O (stereo not given) | inactive |
| O=C(CNC(=O)c1ccc(Cl)cc1)c1ccc(Cl)cc1 | inactive |
| Cc1ccsc1/C=N/Nc1ccc(F)cc1F | inactive |
| CCOC(=O)c1ccc(N=Cc2nc3ccccc3n2C)cc1 | inactive |
| CC1(C)CC(=O)c2cc(C(=O)NNc3ccccc3)c(=O)n(-c3ccccc3)c2C1 | inactive |
| Cn1cnnc1SCc1ccc(-c2ccc(Br)cc2)o1 | inactive |
| O=C(Nc1ccc(CN2CCOCC2)cc1)c1ccc(-c2cc(Cl)ccc2Cl)o1 | inactive |
| CCOC(=O)c1ccc(N=C2S/C(=C\c3cc(C)n(-c4cccnc4)c3C)C(=O)N2C)cc1 | inactive |
| C(=C\c1ccccc1)/C=N/Nc1nc2ccccc2s1 | inactive |
| O=C(COC(=O)C1CC2CCCC(C1)C2=O)NNC(=O)c1ccccc1F (stereo not given) | inactive |

| Compound | outcome |
| --- | --- |
| CC1(c2ccc(Cl)c(Cl)c2)NC(=S)N2C1NC(=S)N2c1ccccc1 (stereo not given) | inactive |
| CC(=O)Oc1c(C)cc(Cl)cc1C(=O)Nc1ccc([N+](=O)[O-])cc1Cl | inactive |
| CCCc1nc2oc(C(=O)OCC)c(N)c2c2c1COC(C)(C)C2 | inactive |
| O=C1c2ccccc2C(=O)N1Nc1ccccc1 | inactive |
| COc1ccc(-c2nc(NC(=O)c3[nH]c(C)c(C(C)=O)c3C)sc2C)cc1 | inactive |
| CCc1noc(C)c1C(=O)Nc1nc(-c2ccc(F)cc2)c(C)s1 | inactive |
| CCOC(=O)c1ccc(Nc2cc3ccccc3c(=O)[nH]2)cc1 | inactive |
| CCCCOP(=O)(OCCCC)C(Nc1ccc(C(=O)OCC)cc1)c1ccncc1 (stereo not given) | inactive |
| Cc1ccc(C)c2nc(N3CCCC3)c(C#N)cc12 | inactive |
| N=c1c(C(=O)NC2CCCCC2)cc2c(=O)n3ccccc3nc2n1Cc1ccc(F)cc1 | inactive |
| Cc1ccc(S(=O)(=O)CNC(=S)c2ccc3ccccc3c2)cc1 | inactive |
| O=C(NC1CCCCCC1)c1ccccc1-c1ccccc1 | inactive |
| CCOC(=O)N1CCN(C(=O)COC(=O)C2CCN(S(=O)(=O)c3c(Cl)cccc3Cl)CC2)CC1 | inactive |
| CCOc1ccccc1NC(=O)C12CC3CC(C1)CC(c1ccc(C)cc1)(C3)C2 | inactive |
| COC(=O)CNC(=O)CSc1nc2sc(-c3ccccc3)cc2c(=O)n1-c1ccccc1 | inactive |
| CCOc1ccc(-c2nn3c(-c4ccccc4)nnc3s2)cc1 | inactive |
| Cc1ccccc1-c1nc2cc(N)ccc2o1 | inactive |
| CCCCCCCCCCCCCCCC(=O)NCCO | inactive |
| CCCCCCCCCCNC(=O)C(=O)Nc1ccccn1 | inactive |
| O=C(/C=C/c1ccco1)Nc1cccc(-c2nc3ccccc3[nH]2)c1 | inactive |

| Compound | outcome |
| --- | --- |
| COc1ccc(OC(=O)c2cc3cc(Cl)ccc3oc2=O)cc1 | inactive |
| N/C(Cc1ccc([N+](=O)[O-])cc1)=N\OC(=O)c1ccc2ccccc2c1 | inactive |
| Cc1cccc(C)c1OCC(=O)Nc1cccc(-c2nnc(-c3ccccc3)o2)c1 | inactive |
| O=C(Nc1nc2c(s1)CCCC2)c1cc(-c2ccc3c(c2)OCO3)nc2ccccc12 | inactive |
| Cc1cc(N2CCN(C(=O)Nc3ccccc3C#N)CC2)c2ccccc2n1 | inactive |
| COc1ccc(N=N/C(=C\O)C(=O)c2cccs2)cc1 | inactive |
| Cc1ccc(C(=O)O/N=C(\N)c2ccc(Br)cc2)cc1C | inactive |
| CCOCCCNS(=O)(=O)c1ccc(NC(=O)N2c3ccccc3Sc3ccccc32)cc1 | inactive |
| COc1ccc(N=Cc2c(OC)ccc3ccccc23)cc1 | inactive |
| COc1ccc(N=Cc2c(O)cc(C)oc2=O)cc1 | inactive |
| CCOc1ccc(NC(=O)N(C2CCCCC2)C(C)c2ccncc2)cc1 (stereo not given) | inactive |
| CCOc1ccc(N=C(NC#N)SCC(=O)NC2CC2)cc1 | inactive |
| CCOc1ccc(N=CC2=C(O)CC(c3ccco3)CC2=O)cc1 (stereo not given) | inactive |
| C=CCN1CC[C@]23c4c5ccc(O)c4O[C@H]2/C(=N/NC(=O)c2ccccc2)CC[C@@]3(O)[C@H]1C5 | inactive |
| COc1ccc(N=Cc2c[nH][nH]c2=O)cc1 | inactive |
| Cn1c(N)c(C(=O)COC(=O)c2ccc([N+](=O)[O-])o2)c(=O)n(C)c1=O | inactive |
| O=C(c1n[nH]c(=O)c2ccccc12)N1CCN(C2c3ccccc3-c3ccccc32)CC1 | inactive |
| COCCN=C1Sc2nc3ccc(C)cc3cc2CN1Cc1ccco1 | inactive |
| C#CCCc1cscc1/C=[N+](\[O-])c1ccc(C(=O)OCC)cc1 | inactive |
| O=C(O)c1ccccc1C(=O)NNc1ccc(Cl)cc1Cl | inactive |
